About 13,000 (27%) of roughly 48,000 compounds showed an effect of 50% or more. The list shows a part of the results.
The compounds below were run on Wolbachia pipientis (assay: Anti-Wolbachia Cell-Based Screen). Conditions: 5 µM.
Format: functional
Parameters: scale not given: in the data most compounds retested in dose-response had high values

SMILES	Percent Effect [%]
CC(OCc1ccccc1)C(=O)NC1CCN(CC(N)=O)CC1 (stereo not given)	-2.8
CCc1nnc(CN(C)C[C@@H]2CCCN3CCCC[C@H]23)o1	-11.52
CCc1ccc(OCCN(C)C(=O)c2ccncc2Cl)cc1	-12.28
CC1c2ncc(CN3CCN(C)CC3)n2CCN1Cc1ccsc1.O=C(O)C(F)(F)F.O=C(O)C(F)(F)F.O=C(O)C(F)(F)F (stereo not given)	104.7
CC(C)N1CCCC2(CCN(Cc3noc(C4CCCC4)n3)C2)C1=O (stereo not given)	17.18
N#Cc1cc(N2CCC(S(N)(=O)=O)CC2)c2ccccc2n1	-5.494
CCN(Cc1ccc2c(c1)OCCO2)C(=O)NCc1nc(C)cs1	-0.008456
Cn1cccc1CN1CCC2(CC1)CN(c1ccccc1)C(=O)CO2.O=C(O)C(F)(F)F	80.65
COc1ccc2c(c1OC)Cc1c-2nc(N)c(C#N)c1C1CCOC1 (stereo not given)	97.76
c1nc(CSc2nnc(C3CC3)s2)cs1	-11.09
Cc1ccc(NC2CCN(C(=O)c3cnc(C)s3)CC2)nn1	-2.09
Cc1csc(Nc2cc(C3CN(C(C)C)C3)nc(C)n2)n1	95.99
COCCN1CCC(NC(=O)NCC2(c3cccc(F)c3)CC2)C1 (stereo not given)	7.702
Cc1cnc(CNc2ncc(C)c(-c3cnn(C)c3)n2)cn1	99.76
Cc1cc(CN(C)Cc2ncc(C(C)(C)C)o2)no1	71.54
Cc1cc(C)c(S(=O)(=O)Nc2c(C)noc2C)cc1C(=O)O	-6.139
CCCN(CC(=O)OC)S(=O)(=O)c1cnc2c(c1)c(C)nn2C	9.963
CCCS(=O)(=O)NC(=O)c1cc(C)n(-c2ccccc2)n1	6.254
Cc1nnc([C@@H]2CC[C@@H]3[C@@H](CCN3CC3CCOCC3)O2)o1	8.23
CN1CC(=O)N(c2ccsc2)CC12CCN(S(C)(=O)=O)C2.O=C(O)C(F)(F)F (stereo not given)	-22.3
CCOc1ccccc1N(C)Cc1nccn1C	-5.564
N#Cc1cccc(CNC(=O)C2=NN(c3ccccc3)C(=O)CN2)c1	-6.333
CC(C)Sc1ncccc1C(=O)NCc1cccc(N(C)C)c1	97.33
COCCO[C@H]1CCN(c2cc(OC)ncn2)[C@H]1Cc1cnn(C)c1	-1.257
CCc1nc(CN2CCCN(C(=O)c3occc3C)CC2)cs1	10.15

SMILES	Percent Effect [%]
O=c1c2sccc2ncn1Cc1cc(C2CC2)[nH]n1	88.09
N#Cc1cccc(NC2CC(=O)N(Cc3ccccc3Cl)C2)n1 (stereo not given)	-1.238
Cc1cncc(C2CCCN(C(=O)c3c[nH]c(=O)[nH]c3=O)C2)n1 (stereo not given)	-6.344
CCCSCC(=O)N1C[C@@H](NC(C)=O)[C@H](c2ccc(OC)cc2)C1	13.13
Cc1cc(C[C@@H]2COC[C@@H]2NC(=O)CN2CCCC2)on1	-5.725
CCN1CCN(S(=O)(=O)c2c[nH]c(C(C)C)n2)c2ccccc21	-17.2
CCc1ccc(CN2CCN(C)C3(CCC(=O)N(CC4CC4)CC3)C2)o1 (stereo not given)	1.557
Cc1ccc(-c2nc(CCNCc3ccncc3)co2)cc1	83.41
CCC(CN1CCCCC1)NC(=O)C1(c2ccc(F)cc2)CC1.O=C(O)CC(O)(CC(=O)O)C(=O)O (stereo not given)	147.4
COCCN1CCCC2(CCN(c3nccc4ccccc34)C2)C1=O (stereo not given)	0.09488
CC1CCCN(C(=O)CNC(=O)c2ccoc2)C1 (stereo not given)	104.6
CCOC(C)c1noc(CN2CCN(CC3CCCC3)CC2)n1 (stereo not given)	-4.058
CCC1CN(C(=O)c2cccc(O)c2)CCC(=O)N1Cc1ccccc1 (stereo not given)	8.552
CS(=O)(=O)N1CCC(C(=O)N2CCN(Cc3cccc(Cl)c3)CC2)CC1	-5.012
O=C(NCc1nncn1C1CC1)C1(c2ccccc2)CCOCC1	1.62
CCN(CC1CCOC1)C(=O)Nc1ccc(OC)nc1 (stereo not given)	9.48
N#Cc1ccc(NCCNc2ccc(C(F)(F)F)cn2)nc1	-10.16
CC(C)S(=O)(=O)c1nnc(CCNC(=O)OC(C)(C)C)o1	16.12
NC[C@H]1CC[C@H](C(NC(=O)c2ccccn2)c2ccccn2)CC1 (stereo not given in full)	-2.81
O=C(NCC1CCOC1)N1CCN(Cc2ccc3c(c2)CCO3)CC1 (stereo not given)	-2.282
Cn1cnc2c1CCN(Cc1nc(Cc3ccccc3)no1)C2	-6.335
Cc1ccc(Cl)cc1S(=O)(=O)NCc1cnc(N(C)C)n1C	-1.472
N#CCSCCCN1CCC(C(=O)N2CCCCCC2)CC1	2.389
CC(C)(C)NC(=O)c1ccccc1NC(=O)c1ccncc1	2.582
CC(C)OCCCNC(=O)CS(=O)(=O)Cc1ccc(Cl)cc1	111.2

SMILES	Percent Effect [%]
Cc1ccnc(OC[C@]23COC[C@H]2CN(C(=O)c2ccnn2C)C3)n1	78.09
CC(NC(=O)NCC1(c2ccc(F)cc2)CCC1)c1nncn1C (stereo not given)	-3.695
COc1ccccc1OC1CN(C(=O)C(c2ccc(F)cc2)N(C)C)C1 (stereo not given)	-23.44
Cc1nnc([C@]23COC[C@H]2CN(S(=O)(=O)c2cccnc2)C3)o1.O=C(O)C(F)(F)F	103.4
CC1(C)CC(N(Cc2cccnc2)Cc2cccc(F)c2)CC(C)(C)N1.O=C(O)CC(O)(CC(=O)O)C(=O)O	152.9
Cc1cnc(CNCc2cnc(-c3ccccc3C)s2)cn1	2.85
CCCNC(=O)c1cc(OC)c(OC)cc1N(C)S(C)(=O)=O	-23.04
CC(C)(NS(C)(=O)=O)c1nc(-c2ccncc2)no1	92.68
Cc1ccn(CC(=O)NCCCOc2ccccc2F)c(=O)c1	116.2
CCN(C(c1cccnc1)c1ccc(F)c(F)c1)S(C)(=O)=O (stereo not given)	5.552
Cl.OC1(Cn2ccc3ncccc32)CCN(Cc2ccccn2)CC1	-13.22
c1cc(CNCC2CNc3ccnn3C2)cc(N2CCCCC2)n1 (stereo not given)	12.93
Cc1cccc(-c2c[nH]c(C3CCCN3C(=O)c3cc(C)n[nH]3)n2)c1 (stereo not given)	16.57
NC(=O)c1cnn2c1NCC(CNCC1(c3ccccc3)CCCC1)C2 (stereo not given)	95.13
CN(C)Cc1nnc2n1CCN(c1cnccn1)CC2.O=C(O)C(F)(F)F	-7.956
CN(CCc1cnn(C)c1)C(=O)Cn1c(=O)[nH]c2ccccc21	117.9
O=C(c1n[nH]c2ccccc12)N1CCCC1c1noc(C2CC2)n1 (stereo not given)	-5.823
Cc1ncc2c(n1)CN(CC(=O)Nc1cc(C)on1)CC2	138
CCCc1nnc(N2CCCC(c3nnc(Cn4ccnc4)n3C)C2)s1 (stereo not given)	0.1518
CC(=O)N1CCN(CCNS(=O)(=O)c2c(F)cccc2F)CC1	115.2
COc1c(C2CCCN2C(=O)c2cccc(C(N)=O)c2)c(C)nn1C (stereo not given)	8.718
COCCN(CC1CCCN(C2Cc3ccccc3C2)C1)C(=O)CSC (stereo not given)	-15.09
O=C(C1CCCCO1)N1CCc2ncnc(NCCO)c2CC1 (stereo not given)	-13.54
CC(C)N(CCNC(=O)c1n[nH]c2ccccc12)C(C)C	25.98
CC[C@H]1CN(S(C)(=O)=O)CC[C@H]1CC(=O)NCCSC	-2.393

SMILES	Percent Effect [%]
O=C(O)C(F)(F)F.O=C(O)C(F)(F)F.c1nc2n(c1CN1CCCCC1)CCN(C1CCOC1)CC2 (stereo not given)	7.057
COCCOc1ccc(CNc2nc3ccccc3nc2N)cn1	162.2
Cn1c(=O)cc(C(=O)NC(Cc2ccsc2)c2cccnc2)[nH]c1=O (stereo not given)	175.1
Cc1ccc([C@H]2CN(C(C)C)C[C@@H]2NS(=O)(=O)N2CCOCC2)o1	-9.511
COCC(=O)N1CCC2(CC(C(=O)NCc3cccnc3)=NO2)C1 (stereo not given)	-9.027
O=C(NC1CC1)C1CN(C(=O)c2cnccn2)C1	-10.02
Cc1ccc(CNC(=O)NCc2csc(C)n2)cn1	-1.986
O=C(N[C@@H]1CN(C2CCCC2)C[C@@H]2CCCO[C@@H]21)c1cnccn1.O=C(O)C(F)(F)F	-9.219
Cc1cc2cc(CNC(=O)c3cnn4c3OCCC4)ccc2[nH]1	3.624
O=C(O)[C@@H]1CN(Cc2c[nH]c(CC3CCCC3)n2)C[C@H]1c1ccccn1	-9.177
Cn1nc(COCC2CC2)c2c1CN(C(=O)c1ccno1)CC2.O=C(O)C(F)(F)F	-4.068
Cc1ccc([C@@H]2CN(C(=O)c3ccc[nH]3)C[C@H]2NC(=O)C2CC2)cc1	0.8109
Cc1cc(NC(=O)CN(C)C2CCCN(c3cccnn3)C2)n(C)n1 (stereo not given)	-4.115
O=C(CCn1cncn1)NCC(c1ccco1)N1CCCCC1 (stereo not given)	106.2
CCc1nc(CN(C)C2CCN(CCn3cccn3)C2)no1 (stereo not given)	113.6
COc1ccc(NC(=O)Cc2c(C)nc3c(c2C)c(=O)[nH]n3C)cn1	22.04
Cc1csc2c(C3CCN(C(=O)Cn4cncn4)CC3)nc(C)n12	67.21
COCC(=O)N1CCCC2(CCN(CCN3CCCC3)CC2)C1.O=C(O)C(F)(F)F.O=C(O)C(F)(F)F	18.87
Cc1ccc(CN2CCN(c3ncnc4[nH]cnc34)CC2CCO)cc1 (stereo not given)	-6.275
Cn1ccnc1C(=O)N[C@@H]1CN(Cc2cccs2)[C@@H]2CCCO[C@@H]21.O=C(O)C(F)(F)F	-0.1124
CCCNC(=O)NC(=O)CNC(C)(C)c1ccc2c(c1)OCO2	110.6
Cn1cc(C(=O)N2CC[C@@H]3[C@@H]2CCN3c2ncc(F)cn2)cn1.O=C(O)C(F)(F)F	3.256
FC(F)(F)Cn1nnnc1SCCN1CCCCC1	-6.458
O=C(O)CN1CCc2onc(C(c3ccccc3)c3ccccc3)c2C1	-16.17
CC(C(=O)NC1CC1)n1nc(-c2cccs2)cc(N)c1=O (stereo not given)	130.1

From ChEMBL document CHEMBL3988442, “University of Dundee, Small-Polar-MMV Screening Library” (2021)
